Hit rate of the full screen: of about 5,500 compounds, about 2,000 (36%) were called active. Inconclusive results (about 18%) are left out. No stated cut-off is given here; in the data, active means normalized growth mostly below about 0.91 (no sharp cut-off); inconclusive means no clear call, values can overlap the other calls; inactive means mostly above about 0.92. Some of the results follow.
Assay: chemical genetic growth profiling, strain panel (AID 1159580);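 further: tested at 20 µM; growth read once vehicle control cultures reached saturation at 30 °C; 1 = growth at the plate median or of vehicle wells; lower values mean less growth of the strain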
Conditions: S. cerevisiae deletion strains, growth OD
[1] = locus YAL013W, strain DEP1, hits give low values
[2] = locus YDR150W, strain NUM1, hits give low values
[3] = locus YGR078C, strain PAC10, hits give low values
[4] = locus YJR075W, strain HOC1, hits give low values
[5] = locus YMR307W, strain GAS1, hits give low values
[6] = locus YPL055C, strain LGE1, hits give low values

Measured: normalized growth

COc1cc2c(CCNC(C)=O)c[nH]c2cc1O
inactive: [1] 1.02 | locus YAL040C, strain CLN3, hits give low values 1.01 | locus YCL061C, strain MRC1 (second series), hits give low values 1.01 | [2] 1.01 | locus YDR363W, strain ESC2, hits give low values 1.02 | locus YER002W, strain NOP16, hits give low values 1.02 | [3] 1 | [4] 1.02 | [5] 1 | locus YNL128W, strain TEP1, hits give low values 1.02 | locus YNL175C, strain NOP13, hits give low values 0.998 | locus YNL197C, strain WHI3, hits give low values 1.02 | locus YNL224C, strain SQS1, hits give low values 0.996 | locus YOR083W, strain WHI5 (second series), hits give low values 1 | [6] 1.02

CC(=O)NC(CCC(=O)O)C(=O)O (stereo not drawn)
inactive: [1] 0.985 | locus YBR229C, strain ROT2, hits give low values 0.966 | locus YCL061C, strain MRC1, hits give low values 0.984 | locus YDL101C, strain DUN1, hits give low values 0.96 | [2] 0.974 | locus YEL061C, strain CIN8, hits give low values 0.975 | [3] 0.983 | locus YHR030C, strain SLT2, hits give low values 0.973 | locus YJR043C, strain POL32, hits give low values 0.976 | [4] 0.99 | locus YKL190W, strain CNB1, hits give low values 0.99 | locus YLR039C, strain RIC1, hits give low values 0.978 | locus YLR058C, strain SHM2 (second series), hits give low values 0.981 | locus YLR085C, strain ARP6, hits give low values 0.975 | locus YLR262C, strain YPT6, hits give low values 1.01 | locus YML094W, strain GIM5, hits give low values 0.981 | locus YMR219W, strain ESC1, hits give low values 0.975 | locus YMR263W, strain SAP30, hits give low values 0.987 | [5] 1.1 | locus YNL153C, strain GIM3, hits give low values 0.978 | locus YNL298W, strain CLA4 (second series), hits give low values 0.984 | locus YNL322C, strain KRE1, hits give low values 0.984 | locus YNR030W, strain Alg12, hits give low values 1.02 | locus YOL006C, strain TOP1, hits give low values 0.964 | [6] 1.03 | locus YPL241C, strain CIN2, hits give low values 0.973 | locus YPR135W, strain CTF4, hits give low values 0.969
active: locus YHR087W, strain rtc3, hits give low values 1.13 [resistant]

Reference: PubChem BioAssay AID1159580 (chemical genetic matrix, 2015)
